About 83,000 compounds went through this panel and 20% of them were active in at least one assay; those are over-represented in the sample as a whole.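 Negative percent growth values reflect cell death: -40 means 40% of the cells present at the start died, and -100 means all died.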 Activity calls are given as the source filed them.

This test concerns SW-620 colon. Kind of test: NCI-60 one-dose screen, 48 h (100 = growth as untreated, 0 = no growth, -100 = all killed). Conditions: 10 µM unless noted. How it is done: Growth inhibition of the SW-620 human tumor cell line is measured as a screen for anti-cancer activity. Cells are grown in 96 well plates and exposed to the test compound for 48 hours. Compounds are tested at a single concentration, which is 10^-5 M for most compounds. The reported endpoint is percent growth (GI% or GIPRCNT), where numbers from 0 - 100% represent growth inhibition, and numbers from -100% - 0 represent cell death. For example, a value of 40 represents 60% growth inhibition. A value of 0 means no net growth occurred over the course of the experiment. A value of -40 indicates 40% of cells at the beginning of the experiment died by the end of the experiment. A value of -100 means all cells are dead at the end of the experiment.
NCI-60 Human Tumor Cell Lines Screen was performed using the standard one-dose NCI protocol, which is described in more detail at https://dtp.cancer.gov/discovery_development/nci-60/default.htm.
Compounds with GIPRCNT values below 10 were considered active. Activity score was based on GIPRCNT using the following formula: […]
Score is 0 for GIPRCNT values of 100 or above, 50 for GIPRCNT values of 0, and 100 for GIPRCNT values of -100.
Take `COc1cc(C)c2c(=O)c3c(oc2c1)C(=O)c1c(O)c(OC)cc(O)c1C3=O`: the growth is 16.9% (inactive).
Consider `Fc1ccc(-c2nnc(N3CCOCC3)c3ccccc23)cc1`, for which the growth is 100% (inactive).
As for `CCn1c(CN2CCN(Cc3ccccc3)CC2)nc2cc(NC(=O)c3cccs3)ccc21`, the growth is -82.8% (active).
With `OC(c1cc2c(Cl)cc(Cl)cc2c2cc(C(F)(F)F)ccc12)C1CCCCN1` (stereo not given), the growth is -74.4% (active).
Consider `Clc1ccc(Nc2ncnc3c2sc2ncccc23)cc1`, for which the growth was 46.6% (inactive).
For the molecule `CC(COC(=O)c1ccccc1)N1CC2CCC(C1)O2` (stereo not given), the growth was 97.6% (inactive).
In the case of `COC(=O)/C=C/c1cc(OC(C)=O)c2c(c1)[C@@H](C(=O)OC)[C@H](c1ccc(OC(C)=O)c(OC(C)=O)c1)O2`, the growth was 15.7% (inactive).
Next, `COc1cc(C2=NOC(c3cc(OC)c(OC)c(OC)c3)C2)ccc1OCCCCOc1cc2c(cc1OC)C(=O)N1CCC[C@H]1C=N2` (stereo not given in full): -31.7% (active); `CC(C)NCCCCCNc1cc(O)cc2cccnc12`: 83.1% (inactive).
Consider `O=C(Cn1nncc1CN1C(=O)CSC1=O)Nc1ccc(F)cc1`, for which the growth is 98.8% (inactive).
Consider `CC1(C)C2CCC(O)(C(=O)O)C1C2` (stereo not given), for which the growth is 115% (inactive).
`CC(=O)c1ccc(Nc2nc(Cl)nc(Oc3c(Cl)cccc3Cl)n2)cc1`: the growth was 88.6% (inactive).
With `CN1CCN(Cc2ccc(NC(=O)c3cncc(C#Cc4ccc(N)nc4)c3)cc2C(F)(F)F)CC1`, the growth was -15.3% (active).
Next, `CC(C)c1[nH]ncc1-c1nc2ccc3[nH]ncc3c2c2c1CCCC2`: 15.9% (inactive); `CCOC(=O)C1=C(C)NC(SCc2nnc(-c3ccc(Cl)cc3)o2)=NC1c1ccc(Cl)cc1` (stereo not given): 85.9% (inactive); `O=C(Nc1ccc(OS(=O)(=O)c2ccc(F)cc2)cc1)C12CC3CC(CC(C3)C1)C2`: 39.4% (inactive).
In the case of `COc1cc(-c2csc(NC(=O)Nc3cccc(C(F)(F)F)c3)n2)cc(OC)c1OC`, the growth is 74.3% (inactive).
With `COc1ccc2c(c1)CCCC21C(=O)Nc2ccccc21` (stereo not given) the figure was 107% (inactive); with `COc1cc(C2CC(c3cccc(Nc4ccnc5cc(Cl)ccc45)c3)=NN2c2ccc(Cl)cc2)cc(OC)c1OC` (stereo not given), 37.3% (inactive); with `Nc1c(C(=O)Nc2cccc(Cl)c2)sc2ncc(Br)cc12`, 61.3% (inactive).
As to `C=CCn1c(SCC(=O)Nc2ccc(C(=O)/C=C/c3ccccc3)cc2)nnc1-c1ccc(OC)c(OC)c1`, the growth is 100% (inactive).
Consider `c1ccc(C2=Nc3ccccc3SC2)cc1`, for which the growth is 95.4% (inactive).
On to `CCOC(=O)C(Nc1ccccc1)C(=O)OCC`, for which the growth is 111% (inactive).
In the case of `CCN(CC)c1ccc2nc3c4ccccc4c(=O)cc-3n(-c3ccccc3)c2c1`, the growth is 7.92% (active).
For `C#CC[C@@H]1C[C@]2(C)[C@H]3CC=C4[C@H]5[C@@H](C)[C@H](C)CC[C@]5(C(=O)NCCCN5CCN(CCCN)CC5)CC[C@@]4(C)[C@]3(C)CC[C@H]2C(C)(C)[C@H]1OC(C)=O`, the growth was -51% (active).
Next, `CNCc1cccc2c1OCCOCCOCCC(C)S(=O)(=O)c1ccc(cc1)-c1cnc(N)c(n1)C(=O)N2` (stereo not given): 27.6% (inactive).
With `c1ccc2c(Cc3csc4ccccc34)csc2c1`, the growth is 62.6% (inactive).
Consider `O=C(CSc1ccc(Cl)cc1)Nc1ccc(-c2nc3ccccc3s2)c(Cl)c1`, for which the growth is 65.9% (inactive).
For the molecule `O=C1Nc2ccccc2/C1=C/c1c[nH]c2ccccc12`, the growth was 100% (inactive).
For `COc1cc2nccc(Oc3ccc(NC(=O)C4(C(=O)Nc5ccc(F)cc5)CC4)cc3)c2cc1O`, the growth was 34.4% (inactive).
With `COc1ccc(C(=O)C(CN(C)C)c2ccccc2)cc1` (stereo not given) the figure was -84.7% (active).
As for `C#CC[C@@H]1C[C@]2(C)[C@H]3CC=C4[C@H]5[C@@H](C)[C@H](C)CC[C@]5(C(=O)NCCCCN)CC[C@@]4(C)[C@]3(C)CC[C@H]2C(C)(C)[C@H]1OC(C)=O`, the growth is 20.1% (inactive).
On to `CC(=O)Nc1ccc(Cl)cc1Cl`, for which the growth was 116% (inactive).
With `CCOC(=O)NNc1cccc(Cl)c1` the figure was 102% (inactive); with `CCCC(CCC)NCC(O)c1cc(-c2ccc(C(F)(F)F)cc2)nc(C(F)(F)F)c1` (stereo not given), -56.6% (active).
On to `COc1ccc(/C(=C\c2cc(OC)c(OC)c(OC)c2)C(=O)N2CCNCC2)cc1`, for which the growth is 97.6% (inactive).
Next, `C/C(=N\OC(=O)Nc1ccccc1)c1ccccc1`: 98.2% (inactive); `COc1cc(C2CC(c3cccc(Nc4ccnc5cc(Cl)ccc45)c3)=NN2c2ccccc2)cc(OC)c1OC` (stereo not given): 37.8% (inactive); `Clc1cn2cc(-c3ccc(Cl)c(Cl)c3Cl)nc2s1`: 111% (inactive).
For the molecule `CCCCN(CCCC)CCC(O)c1cc2ccc(C(F)(F)F)cc2c2cc(C(F)(F)F)ccc12` (stereo not given), the growth is 40.4% (inactive).

Values taken from PubChem BioAssay (NCI).
